Out of some 640,000 compounds screened, about 9,300 (1.5%) were called active. The list comes from a sample in which actives are over-represented; it also holds similar structures and randomly drawn compounds. A number with no mark means an inactive call. No stated cut-off is given here; in the data, active means inhibition above about 32%; inactive means the rest.
Test: TEAD-YAP interaction inhibition, primary screen, TEAD-YAP interaction inhibitor project, luminescence, HEK-TIYL cells (AID 1259422);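 further: 0% = median of test compound wells and 100% = reference inhibitor wells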
Details: TEAD-Gal4/YAP UAS-luciferase luminescence, at 9.12 µM, hits give high values

Row | SMILES | inhibition
1 | CCOc1cc2c(cc1OCC)N(CC)/C(=C\C=O)S2 | -11.6%
2 | CC(=O)Nc1ccc(S(=O)(=O)Nc2ccc(-c3nc4cccnc4s3)cc2)cc1 | 7.3%
3 | COc1cccc2cc(C(=O)Nc3cccc4ccccc34)c(=N)oc12 | -5.43%
4 | O=C1C=C(Nc2ccc(O)cc2)c2ccccc2C1=O | 93.2% (active)
5 | O=C(NNc1ccc([N+](=O)[O-])cc1[N+](=O)[O-])c1cc2ccccc2cc1O | 8.71%
6 | CC1=C(C(=O)Nc2cccc(Cl)c2)C(c2ccc([N+](=O)[O-])cc2)NC(=O)N1 (stereo not given) | -2.46%
7 | O=c1oc2cc(O)ccc2cc1-c1ccc(F)cc1 | 36% (active)
8 | COCCNc1c(-c2ccc(Cl)cc2)c(=O)c1=O | -4.73%
9 | Cn1c(SCC(=O)Nc2nnc(-c3ccccc3)s2)nnc1-c1ccccc1 | -17.2%
10 | CCN1C(=O)/C(=c2\sc3nc(-c4ccccc4)nn3c2=O)c2ccccc21 | -17.8%
11 | COc1ccc(-c2nc3ncnc(NCCc4ccc(O)cc4)c3[nH]2)cn1 | 58.2% (active)
12 | Brc1cccc(-c2cnc3ccc(NC4CCOCC4)nn23)c1 | 29.9%
13 | CC1(C)CC(=O)C(N=Nc2cc(C(N)=O)c(Cl)cc2Cl)=C(O)C1 | -1.09%
14 | COc1cccc(C2(NC(=O)CN3C(=O)NC4C3N(C)C(=O)N4C)CCCC2)c1 (stereo not given) | 4.87%
15 | Nc1c(C(=O)OCC(=O)NCc2ccc3c(c2)OCO3)[nH]c(=O)[nH]c1=O | -6.24%
16 | CCCOC(=O)c1ccc(NC(=O)c2cc(OC)c(OC)c(OC)c2)cc1 | -1.39%
17 | c1ccc(Nc2nc3ncnc(NCc4cccnc4)c3[nH]2)cc1 | -5.96%
18 | O=C(Nc1ccc2[nH]ncc2c1)c1ccnc(OC2CCN(Cc3ccccc3)CC2)c1 | 82% (active)
19 | Cc1ccc(N2C(=O)Cc3c2nc(N)c2c(N)nc(N4CCCCC4)c(C#N)c32)cc1C | 18.1%
20 | CC(=O)c1c(C)[nH]c(C(=O)Nc2ccc(Cl)c(C(F)(F)F)c2)c1C | 3.78%
21 | COc1ccccc1N1CCN(c2ncnc3sc(C(=O)N4CCCCC4C)c(C)c23)CC1 (stereo not given) | 6.82%
22 | CCOc1ccc(C(NC(=O)c2cc(OC)c(OC)c(OC)c2)c2cc(Cl)c3cccnc3c2O)cc1 (stereo not given) | 9.91%
23 | O=C1C2C3C=CC(C3)C2C(=O)N1c1ccc(Oc2ccc(Br)cc2)cc1 (stereo not given) | -3.86%
24 | Cc1ccc(-c2csc(Nc3ccccc3)n2)c(C)c1 | -65%

Row | SMILES | inhibition
25 | CC[n+]1c(/C=C/c2ccc(N(C)C)cc2)oc2ccccc21 | 1.32%
26 | COC(=O)c1cc(C(=O)N2CC(C)CC(C)C2)cc([N+](=O)[O-])c1 (stereo not given) | 1.59%
27 | CCOC(=O)c1c(-c2ccccc2)csc1NC(=O)CNCC(C)C | -3.7%
28 | O=c1oc2ccc(Br)cc2cc1-c1cn2c(n1)sc1ccccc12 | 2.88%
29 | CC(=O)Nc1ccc(Nc2nc(-c3ccccc3)nc3c2ncn3C(C)C)cc1 | 18%
30 | O=C(CSc1nc2ccccc2c(=O)n1-c1ccc(C(=O)N2CCOCC2)cc1)NCc1ccccc1Cl | 5.25%
31 | CCN1CCN(C(=O)c2sc3nc(C)nc(N4CCN(c5ccccn5)CC4)c3c2C)CC1 | -1.03%
32 | CC(Cc1ccco1)NC(=O)Nc1ccc2c(c1)OCO2 (stereo not given) | -9.4%
33 | COC(=O)CNC(=O)CC1C(=O)NCCN1Cc1ccc(F)cc1 (stereo not given) | -2%
34 | Cc1ccc(/C=N/NC(=O)c2cccc(F)c2)c(O)c1 | -36.3%
35 | N=C1C(c2nc3ccccc3s2)=C(O)CN1c1cccc(F)c1 | 31.9% (active)
36 | COc1ccc(C2=NOC(C(=O)NCc3ccco3)C2)cc1OC (stereo not given) | 46.8% (active)
37 | Cn1c(=O)[nH]c(=O)c2c1nc(N(CCO)Cc1ccccc1)n2Cc1ccccc1Cl | -2.54%
38 | CC(=O)Nc1ccc(C(=O)N2CCN(c3cccc(Cl)c3)CC2)cc1 | -15.7%
39 | COc1cc(C(=O)N/N=C\c2ccc(-c3cccc(C(=O)O)c3)o2)cc(OC)c1OC | 64.9% (active)
40 | Nc1ncnc(NCc2ccc(Cl)cc2)c1[N+](=O)[O-] | -0.74%
41 | O=C(Nc1ccc(-c2nc3cccnc3s2)cc1)C1CCCC1 | 51.9% (active)
42 | CCOC(=O)C1CCN(C(=O)/C(=C/c2ccco2)NC(=O)c2ccc(C)c(C)c2)CC1 | 3.59%
43 | COc1cc(C=Nc2ccc(NC(C)=O)cc2)ccc1OC(=O)c1cccs1 | -6.6%
44 | c1cn(-c2ccc(Nc3nc4ncnc(NC5CC5)c4[nH]3)cc2)cn1 | 45.5% (active)
45 | N#CC1=C(N)Oc2n[nH]c(-c3ccc(Cl)cc3)c2C1c1ccc2c(c1)OCO2 (stereo not given) | 12.5%
46 | Cc1cccc(C(=O)OCC(=O)NC2CCCCC2C)c1O (stereo not given) | 7.9%
47 | CCCNC(=O)CCCc1nc(-c2ccc(Cl)cc2)no1 | 25.2%
48 | CCc1nc2sc3c(N4CCCC4)ncnc3c2c2c1COC(C)(C)C2 | -9.9%

Row | SMILES | inhibition
49 | CC1=C(C#N)C(c2ccc(Cl)cc2Cl)C2=C(CC(c3ccccc3)CC2=O)N1 (stereo not given) | 11.3%
50 | CC(=O)c1cccc(N2CC(O)=C(c3nc4ccccc4[nH]3)C2=N)c1 | -5.18%
51 | FC(F)(F)c1ccc(Cn2cnc3c(NCc4nc5ccccc5[nH]4)nc(Cl)nc32)cc1 | -2.85%
52 | NC(=O)Cn1c(=O)n(CCCCC(=O)NCc2ccccc2Cl)c(=O)c2ccccc21 | 2.5%
53 | CC(C)(C)NC(=O)c1cc2nc(-c3ccco3)cc(C(F)(F)F)n2n1 | -0.09%
54 | Cc1ccc(-n2ncc(C(=O)O)c2-n2cccc2)cc1 | 1.07%
55 | COc1cccc(C(=O)NC(=S)Nc2ccc(Br)c(C)n2)c1 | -5.25%
56 | CN(C)c1ccc(/C=N/Nc2nc(-c3ccccc3)cs2)cc1 | -3.84%
57 | O=C(Cn1cnc2ccc(Br)cc2c1=O)OC1CCCCC1 | -11.3%
58 | O=C(CSc1n[nH]c(=O)[nH]c1=O)N/N=C/c1cccnc1 | 10.8%
59 | c1cncc(-n2cnc(-c3ccnc(Nc4ccc(N5CCOCC5)cc4)c3)n2)c1 | -10.2%
60 | COC(=O)/C=C1\Nc2ccccc2OC1=O | -5.86%
61 | CCOC(=O)c1cnc2c(Cl)c(Cl)ccc2c1NCCN(C)C | -5.54%
62 | Oc1ccccc1-c1nc2cnccn2c1NCc1ccccc1 | -6.9%
63 | OC1CCN(c2ccnc3c(-c4ccoc4)cnn23)CC1 | -22.8%
64 | Cn1c(-c2ccco2)nc2cc3ccccc3cc21 | 90.5% (active)
65 | c1ccc(-c2cc(NCCCn3ccnc3)nc(-c3ccccn3)n2)nc1 | 54.3% (active)
66 | CCOc1ccc(NC(=O)c2ccc(Br)c(S(=O)(=O)N3CCCC3)c2)cc1 | 35.5% (active)
67 | COc1cc(NS(=O)(=O)c2c(C)ccc3nsnc23)c2ncccc2c1 | -0.3%
68 | CCNC(=O)C1CCN(c2nc(C)cc(C)n2)CC1 | -5.09%
69 | Brc1ccc(C2=CC(c3cccc(Br)c3)n3ncnc3N2)cc1 (stereo not given) | 3.83%
70 | COc1ccc(Nc2ccccc2)cc1 | -22.2%
71 | O=C(c1nc2ccc(Cl)cn2c1CNCCn1cccn1)N1CCc2ccccc2C1 | 7.89%
72 | Cc1cc(NCc2ccccc2)nc(-n2nc(C)cc2C)n1 | 65.4% (active)

Row | SMILES | inhibition
73 | O=C(CCCN1CCc2ccccc2C(O)(c2ccccc2)C1)c1ccc(F)cc1 (stereo not given) | -4.26%
74 | COc1cccc2c1OC1(CCN(C(=O)Cc3ccc(F)cc3F)CC1)OC2 | -1.73%
75 | COc1ccc(OC)c(C(=O)c2ccc(C(=O)NC3CC(C)(C)NC(C)(C)C3)cc2)c1 | 17.9%
76 | COc1ccc2nc(NC(=O)c3ccccc3OC)sc2c1 | 5.95%
77 | CCCCSCCC(=O)O | -16.4%
78 | COc1ccc(CCNc2nc(N3CCCC3CO)nc3c2ncn3-c2ccsc2)cc1 (stereo not given) | 53.3% (active)
79 | Cc1ccc(C)c(C(=O)Nc2ccc3c(c2)N(S(=O)(=O)c2ccc(F)cc2)CCC3)c1 | -2.68%
80 | Fc1cc(-c2nc(Nc3ccc(CN4CCOCC4)cc3)ncc2F)cc(N2CCOCC2)c1 | 74.6% (active)
81 | CCNS(=O)(=O)c1ccc(NC(=O)CCOCC)cc1 | 9.16%
82 | CSc1nnc(-c2ccncc2)n1CCCN1CCCC1=O | 58.9% (active)
83 | C=CCn1c(SCC(=O)c2ccc(OC)c(C)c2)nnc1-c1ccncc1 | 4.75%
84 | Cc1cc(C)c2c(NCc3ccccc3F)n[nH]c2n1 | -16.5%
85 | COc1cccc(/C=N/Nc2ncc(C(F)(F)F)cc2Cl)c1O | 49.5% (active)
86 | Nc1cc(Oc2ccc3ccccc3c2)c(Cl)cc1[N+](=O)[O-] | 2.07%
87 | O=C(Nc1cccnc1Cl)c1cc2nc3c(c(C(F)(F)F)n2n1)CCc1ccccc1-3 | 5.92%
88 | CC(=O)NC(NC(C)=O)c1cccnc1 | -0.95%
89 | CCOc1ccc(CN2CCN(Cc3ccc(OC)c(OCC)c3)CC2)cc1 | -0.01%
90 | CCC(=O)Nc1ccc(C2=NNC(=NC)SC2)cc1 | -4.44%
91 | CCOC(=O)c1ccc(NC(=O)C2CC(=O)N(CCc3ccccc3)C(=Nc3ccccc3)S2)cc1 (stereo not given) | 5.21%
92 | CN1CCN(c2ccc(NC(=O)c3cc(Br)cc(Br)c3O)cc2Cl)CC1 | 68% (active)
93 | Cc1cc(NC(=O)c2cccs2)ncc1NC(=O)c1ccccc1F | -50.5%
94 | COc1ccc(-c2nc(NCCN3CCOCC3)c3ncn(-c4ccccc4)c3n2)cn1 | 59.2% (active)
95 | O=[N+]([O-])c1ccc2cnn(-c3cccc(C(F)(F)F)c3)c2c1 | -0.71%
